Laboratory results taken from PubChem BioAssay AID504569 (NMMLSC, 2011).
Potency and affinity values are given separately. Active and inactive are the calls of the source.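 Rule for the calls: active = activity score above a set limit, rewarding a half-maximal dose under 10 µM and fitted response height over 20%; inactive = the rest.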

Molecular target: ATP-dependent translocase ABCB1 (Homo sapiens) (UniProt P08183)
Test: P-gp JC-1 efflux blockade concentration-response – Jurkat-DNR cells, flow cytometry, set 2, dose response (AID 504569)
Settings: series mostly up to 50 µM

Sequence of ATP-dependent translocase ABCB1 (Homo sapiens) (P08183 whole entry, looked up): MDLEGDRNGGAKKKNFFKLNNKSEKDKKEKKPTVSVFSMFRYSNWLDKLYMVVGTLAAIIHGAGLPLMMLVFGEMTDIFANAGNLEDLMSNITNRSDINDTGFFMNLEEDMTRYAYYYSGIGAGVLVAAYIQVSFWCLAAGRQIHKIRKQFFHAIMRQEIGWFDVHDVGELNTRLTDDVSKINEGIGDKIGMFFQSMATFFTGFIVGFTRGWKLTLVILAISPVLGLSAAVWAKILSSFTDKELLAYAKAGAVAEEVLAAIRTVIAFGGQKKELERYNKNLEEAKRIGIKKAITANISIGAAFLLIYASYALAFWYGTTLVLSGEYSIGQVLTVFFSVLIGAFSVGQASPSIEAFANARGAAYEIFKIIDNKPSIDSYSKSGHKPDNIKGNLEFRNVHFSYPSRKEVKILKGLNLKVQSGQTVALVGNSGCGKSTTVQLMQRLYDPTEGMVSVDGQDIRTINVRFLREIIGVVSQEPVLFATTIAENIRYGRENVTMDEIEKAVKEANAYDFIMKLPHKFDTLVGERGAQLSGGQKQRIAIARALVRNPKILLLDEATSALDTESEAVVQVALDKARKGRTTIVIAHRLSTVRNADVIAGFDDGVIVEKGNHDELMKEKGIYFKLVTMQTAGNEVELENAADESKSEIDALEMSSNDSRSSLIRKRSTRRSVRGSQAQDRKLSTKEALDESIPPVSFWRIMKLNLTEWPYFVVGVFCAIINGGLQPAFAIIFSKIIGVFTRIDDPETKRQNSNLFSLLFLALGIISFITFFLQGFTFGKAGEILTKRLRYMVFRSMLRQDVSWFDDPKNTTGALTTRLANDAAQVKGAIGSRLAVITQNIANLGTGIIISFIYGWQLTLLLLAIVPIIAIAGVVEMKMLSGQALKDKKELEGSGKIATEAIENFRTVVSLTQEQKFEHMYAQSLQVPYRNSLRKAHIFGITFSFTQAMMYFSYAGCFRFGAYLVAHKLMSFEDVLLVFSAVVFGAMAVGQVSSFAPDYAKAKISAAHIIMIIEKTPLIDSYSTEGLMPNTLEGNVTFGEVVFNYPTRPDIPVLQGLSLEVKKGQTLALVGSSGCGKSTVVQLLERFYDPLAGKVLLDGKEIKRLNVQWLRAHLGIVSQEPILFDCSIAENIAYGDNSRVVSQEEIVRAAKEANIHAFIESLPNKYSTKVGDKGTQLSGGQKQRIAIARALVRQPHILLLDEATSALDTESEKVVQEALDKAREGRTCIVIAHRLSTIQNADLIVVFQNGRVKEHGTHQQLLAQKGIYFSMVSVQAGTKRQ

outcome, inactive:
Cc1nc2cc(-c3cccs3)nn2c(N2CCN(C(=O)c3ccco3)CC2)c1C, CC(=O)N1CCN(c2c(C)c(C)nc3cc(-c4ccc(Cl)cc4)nn23)CC1, O=S(=O)(c1ccccc1)N1CCN(c2cc(-c3ccccc3)nc3cc(-c4cccc(Cl)c4)nn23)CC1
